Assay outcomes as filed in PubChem BioAssay.
Compounds with a hit are over-represented: about 5.3% of the library has one in this group of screens.
JMJD2A Tudor: qHTS Assay for Inhibitors of JMJD2A-Tudor Domain. Potency, µM (series often up to 114 µM), inactives show top-dose activity change, negative = inhibition, actives largely listed as inhibitors. 4.4% of 390,000 active. AID 504339, 2011. Lysine-specific demethylase 4A (Homo sapiens), O75164. AlphaScreen JMJD2A-Tudor / H3K4me3 peptide binding; also: potency is read from the fitted curve at half-maximal effect; % is scaled to controls: 0 for no effect and ±100 for the full control effect; nearly all actives have a fitted effect of over 50% in size
Target sequence (O75164 whole entry, looked up, the tested form may be a part): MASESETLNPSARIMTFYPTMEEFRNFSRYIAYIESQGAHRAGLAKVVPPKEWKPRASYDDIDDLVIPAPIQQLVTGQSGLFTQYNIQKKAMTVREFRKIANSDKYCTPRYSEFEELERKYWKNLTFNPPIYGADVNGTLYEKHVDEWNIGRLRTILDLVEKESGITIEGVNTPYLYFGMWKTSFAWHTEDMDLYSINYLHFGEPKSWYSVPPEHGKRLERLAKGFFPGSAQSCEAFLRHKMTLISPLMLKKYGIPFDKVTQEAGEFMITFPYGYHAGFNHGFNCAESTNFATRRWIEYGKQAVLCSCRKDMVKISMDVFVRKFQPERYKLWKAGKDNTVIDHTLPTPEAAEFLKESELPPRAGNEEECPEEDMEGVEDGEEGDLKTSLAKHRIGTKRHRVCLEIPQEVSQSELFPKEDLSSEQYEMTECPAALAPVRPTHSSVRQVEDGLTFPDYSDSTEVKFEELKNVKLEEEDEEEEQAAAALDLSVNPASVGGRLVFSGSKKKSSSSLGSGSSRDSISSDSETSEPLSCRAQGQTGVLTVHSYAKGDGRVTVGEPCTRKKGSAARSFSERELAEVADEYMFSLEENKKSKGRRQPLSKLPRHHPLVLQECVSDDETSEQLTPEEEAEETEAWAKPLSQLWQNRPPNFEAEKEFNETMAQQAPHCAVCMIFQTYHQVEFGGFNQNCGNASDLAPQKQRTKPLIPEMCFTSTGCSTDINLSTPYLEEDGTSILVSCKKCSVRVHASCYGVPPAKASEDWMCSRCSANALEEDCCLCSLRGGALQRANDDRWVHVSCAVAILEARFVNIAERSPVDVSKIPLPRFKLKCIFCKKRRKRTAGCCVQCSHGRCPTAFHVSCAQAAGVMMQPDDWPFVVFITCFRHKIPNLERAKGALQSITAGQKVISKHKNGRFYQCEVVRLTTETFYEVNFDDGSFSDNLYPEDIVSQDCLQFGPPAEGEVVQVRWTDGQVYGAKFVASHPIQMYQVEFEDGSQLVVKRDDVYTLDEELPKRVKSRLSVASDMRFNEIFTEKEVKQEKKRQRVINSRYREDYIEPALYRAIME
HP1b chromo inh: HTS for Inhibitors of HP1-beta Chromodomain Interactions with Methylated Histone Tails; Chromobox protein homolog 1 (Homo sapiens), P83916; AlphaScreen HP1-beta / biotin-H3K9me3 peptide binding; Potency, µM (series often up to 114 µM), for inactives: top-dose activity change, negative = inhibition, hits mostly inhibitors; 0.56% of 390,000 active; AID 540317, 2011; also: potency is read from the fitted curve at half-maximal effect; nearly all actives have a fitted effect of over 70% in size
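HP1-beta protein (50 nM final) preincubated 30 min at room temperature with biotinylated H3(1-18)K9me3 peptide (50 nM) in PBS pH 7.4, 0.01% Tween-20, then compound added for 30 min. AlphaScreen streptavidin donor/nickel chelate acceptor beads (10 ug/mL final), 30 min dark, luminescence read.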
TDP1 inh: qHTS Assay for Inhibitors of Tyrosyl-DNA Phosphodiesterase (TDP1). Tyrosyl-DNA phosphodiesterase 1 (Homo sapiens), Q9NUW8. recombinant TDP1, AlphaScreen DNA substrate cleavage. Potency, µM (series often up to 130 µM), inactives show top-dose activity change, negative = inhibition, most hits filed as inhibitors. 0.28% of 350,000 active. AID 485290, 2010; also: potency is read from the fitted curve at half-maximal effect; % is scaled to controls: 0 for no effect and ±100 for the full control effect; nearly all actives have a fitted effect of over 40% in size
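Compounds were preincubated with Tdp1 (1 nM final) for 15 min at room temperature before substrate (15 nM final) started a 5 min reaction; beads (10 ug/ml final) were then added for 10 min before AlphaScreen detection.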
Six1-Eya2 blk: qHTS Assay for Inhibitors of the Six1/Eya2 Interaction. 0.56% of 360,000 active. activity change, % (test concentration not listed). AlphaScreen GST-Six1/His-Eya2 binding, biochemical; stronger effect = lower value. Homeobox protein SIX1 (Homo sapiens) + Protein phosphatase EYA2 (Homo sapiens), …; in the data active = activity change below about -65%; inconclusive = mostly about -30% to -63%; also: % is scaled to controls: 0 for no effect and ±100 for the full control effect
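GST-Six1 + His-Eya2 (5X stock: 250/500 nM); Tris pH 8.0, 300 mM NaCl, 0.05% BSA, 0.02% Tween 20; GSH donor/Ni acceptor beads; 1 h 37 °C dark; AlphaScreen readout.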
BAZ2B block: qHTS Assay for Inhibitors of BAZ2B | AlphaScreen BAZ2B-H3K14Ac peptide displacement | Potency, µM (series often up to 114 µM), inactives show at the top dose activity change, negative = inhibition, hits mostly inhibitors | 4.4% of 360,000 active; also: potency is read from the fitted curve at half-maximal effect; % is scaled to controls: 0 for no effect and ±100 for the full control effect; nearly all actives have a fitted effect of over 60% in size
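Inhibition is scored as reduced AlphaScreen emission. The BAZ2B/b-H3(5-23)K14Ac complex (50 nM each) in PBS pH 7.4, 0.01% Tween-20 meets compound (up to 110 uM) for 30 min at RT before bead addition.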
CtBP-E1A inh: qHTS Assay for Inhibitors of the CtBP/E1A Interaction; CtBP / adenovirus E1A interaction (AlphaScreen); AlphaScreen GST-E1A/His-CtBP binding, 1536-well; stronger effect = lower value; activity change, % (test concentration not listed); 0.49% of 340,000 active; in the data active = activity change below about -65%; inconclusive = mostly about -30% to -63%; also: % is scaled to controls: 0 for no effect and ±100 for the full control effect
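Protein mix (5X: 125 nM each GST-E1A, His-CtBP) was incubated with pinned compound 2 h at 37 deg C in dark, in 50 mM Tris pH 8.0 buffer with 300 mM NaCl. Glutathione donor and nickel acceptor beads followed; AlphaScreen signal read after 1 h.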
Numbers without * were called inactive; ? = inconclusive; nt = no result shown; [ ] = remark or other dose. Unless noted, calls follow the shape of the dose curve; as a rule, active = well fitted inhibition curve with a large enough effect; inconclusive = small, poorly fitted or top-dose-only effect; inactive = no such curve, though single readings can be large or run the other way.

SMILES	JMJD2A Tudor	HP1b chromo inh	TDP1 inh	Six1-Eya2 blk	BAZ2B block	CtBP-E1A inh
S=c1[nH]nc(Cc2ccccc2)n1-c1cccc2ccccc12	25µM*	6%	-3%	-7	-32%	3
CC(C)N(Cc1ccccc1)C(=O)COC(=O)/C=C/c1cnc2ccccc2n1	-25%	-19%	6%	-22	?	-87*
O=C(c1ccc(-c2ccccc2Cl)o1)N1CCCCCCC1	116%	?	nt	-3	nt	6
C#CCOCCOCCOCCNc1nc(N2CCN(C(=O)[C@H]([C@@H](C)CC)n3cc([C@@H](N)CO)nn3)CC2)nc(N2CCN(C(=O)[C@H](CCCCN)n3cc([C@@H](N)CC(C)C)nn3)CC2)n1	50µM*	44%	5%	-18	79µM*	-22
Cc1nc(-c2cccc(S(=O)(=O)N3CCOCC3)c2)cs1	-27%	-16%	0%	-2	-1%	2
COc1ccc(OC)c(-c2cc(C(=O)Nc3ccc(C)c(C)c3)no2)c1	5%	43%	-4%	nt	9%	nt
CCn1cnc2c(Nc3cc(F)cc(F)c3)nc(C(=O)COc3c(F)c(F)cc(F)c3F)nc21	-16%	nt	0%	nt	nt	nt
O=[N+]([O-])c1ccc(-c2c[nH]c(=S)[nH]2)cc1	?	?	0%	-10	-2%	1
O=C(O)CN1C(=O)/C(=C\c2cccc(OCc3ccccc3)c2)SC1=S	?	?	nt	-2	56µM*	nt
O=C1/C(=C/c2cccs2)SC(=S)N1N1CCOCC1	?	35µM*	8%	-11	?	-14
CNc1ccc(C=C2C=Cc3ccccc32)cc1	28µM*	40µM*	nt	?	nt	-2
N#Cc1nc(Nc2cc(F)cc(F)c2)nc(NC2CCCC2)n1	-12%	nt	-1%	nt	nt	nt
CCOc1ccc(OCC)c(NC(=O)c2nnn(CC(=O)Nc3cc(Cl)ccc3OC)c2N)c1	-9%	14%	2%	nt	nt	nt
COc1ccc(OCC(=O)N/N=C2\CCCCc3ccccc32)cc1	14µM*	8%	8%	4	-31%	-1
Cc1ccc(CNc2ncnc3ccc(-c4ccc5c(c4)OCO5)cc23)s1	-26%	nt	2%	nt	nt	nt
CCc1ccc(-n2c(C)cc(/C=N/NC(=O)c3ccncc3)c2C)cc1	?	-3%	-2%	-14	40µM*	-12
O=C(Nc1nc(N2C(=O)c3ccccc3C2=O)n(-c2ccccc2)n1)c1ccccc1	?	32%	13%	?	?	1
CC1(C)CC(=O)C(N=Nc2ccc(S(=O)(=O)N3CCOCC3)cc2)=C(O)C1	35µM*	3%	nt	0	-16%	-5
O=C(C1CCCCC1)N(Cc1cccnc1)c1nc2c(F)cccc2s1	-12%	40%	0%	nt	-4%	nt
CSc1[nH]c(=O)c(C(=O)O)cc1C#N	-13%	27%	0%	-2	50µM*	5
COc1cc2c(cc1OC)C(=Cc1ccc(N(C)C)cc1)C=C2	10µM*	10µM*	nt	-71*	nt	-78*
O=C1c2ccccc2C(=O)N1c1cccc2ncccc12	89µM*	nt	2%	nt	nt	nt
